Data taken from PubChem BioAssay (NCI).
About 83,000 compounds went through this panel and 20% of them were active in at least one assay; those are over-represented in the sample as a whole.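 Activity criterion: percent growth below 10, measured after cells in 96-well plates were exposed to a single compound concentration for 48 hours.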 Values without a mark were called inactive. Activity calls are given as the source filed them.

What follows are compounds tested on NCI-H226 lung (assay: NCI-60 one-dose screen, 48 h (100 = growth as untreated, 0 = no growth, -100 = all killed)). Conditions: 10 µM unless noted.
In the case of `CC(C)CSc1nc(Nc2ccccc2)c(C#N)c(-c2ccc(F)cc2)n1`, the growth is reported as 6.87% (active). `CCCCC(=O)Nc1c(C(=O)Nc2ccccc2)sc2nc3c(cc12)C(OC(=O)CCCC)CCC3` (centres undefined) gave a growth of 92.6%. Compound `COC(=O)[C@]1(C)CCC[C@]2(C)[C@H]3C[C@H]4C(C(C)C)=C[C@]3(CC[C@H]21)[C@@H]1C(=O)N(CCC#N)C(=O)[C@@H]14` has a growth of 81.9%. Compound `CCN1CCN(c2ccc(NC(=O)Nc3nc4ccc(-c5ccccc5OC)cc4s3)cc2)CC1` has a growth of 56.6%. With `C[C@H]1[C@H](C)CC[C@]2(C(=O)OCCOCCOCC[P+](c3ccccc3)(c3ccccc3)c3ccccc3)CC[C@]3(C)C(=CC[C@@H]4[C@@]5(C)CC[C@H](OC(=O)C(Cl)Cl)C(C)(C)[C@@H]5CC[C@]43C)[C@H]12` the growth was 15%. Work on `COc1ccc(/C(=N\O)c2cc(C)c(OC)c(C)c2)cc1O` yielded a growth of 60.6%. `O=C(Nc1nccs1)c1noc2ccccc12` was tested, and the growth was 92.7%. In the case of `CCOc1ccccc1C(=O)/C=C/c1cc2ccccc2[nH]c1=O`, the growth is reported as 8.19% (active). With `Cc1ccc(-c2nc(C#N)c(S(=O)(=O)N(C)CCO)o2)cc1` the growth was 124%. With `Cc1ccc(C2CC(c3ccc(Nc4nc(NCCO)nc(NCCO)n4)cc3)=NN2c2ccc(Cl)cc2)cc1` (centres undefined) the growth was 101%. `CN(C)CCCn1c2c(c3cc(-c4cccc(S(N)(=O)=O)c4)ccc3c1=O)C(=O)c1ccccc1-2` was tested, and the growth was 77.8%. `C=C(C)[C@@H]1CC[C@]2(C(=O)OCCOCCOCC[P+](c3ccccc3)(c3ccccc3)c3ccccc3)CC[C@]3(C)[C@H](CC[C@@H]4[C@@]5(C)CC[C@H](OC(=O)C(Cl)Cl)C(C)(C)[C@@H]5CC[C@]43C)[C@@H]12` was tested, and the growth was -2.33% (active). For `COC(=O)/C=C/c1cc(OC(C)=O)c2c(c1)C(C(=O)OC)C(c1ccc(OC(C)=O)c(OC(C)=O)c1)O2` (centres undefined), the growth was 81.7%. With `O=C(Nc1ccc(S(=O)(=O)NC2CCCCCC2)cc1)C(c1ccccc1)S(=O)(=O)c1ccc(F)cc1` (centres undefined) the growth was -21.5% (active). With `COc1ccc2cc(/C=C3\N=C(c4cc(OC)c(OC)c(OC)c4)OC3=O)c(OC)nc2c1` the growth was 107%. `N#Cc1ccc(C2C3=C(CCCC3=O)OC3=C2C(=O)c2ccccc2C3=O)cc1` (centres undefined) showed a growth of 114%. Compound `COCCOCCOCc1n(Cc2ccc3ccccc3c2)c2ccccc2[n+]1Cc1ccc2ccccc2c1` has a growth of 17.2%. Work on `CC(=O)Nc1c(C(=O)Nc2ccccc2)sc2nc3c(cc12)C(OC(C)=O)CCC3` (centres undefined) yielded a growth of 92.9%. With `CCc1ccc(OCc2ccccc2C(=O)Nc2ccc3nc(C)cc(N)c3c2)cc1` the growth was -45.8% (active). For `COc1ccc(C2C(c3ccccc3)C(=O)N2c2cc(OC)c(OC)c(OC)c2)cc1I` (centres undefined), the growth was 60.6%. `COc1cc(/C=C/C(=O)c2cccs2)ccc1OCc1ccc(Cl)nc1` was tested, and the growth was 86.8%. In the case of `C=C1C(=O)O[C@H]2[C@H]1CC/C(COC(=O)CCCCCCC(=O)OC/C1=C/CC[C@@]3(C)O[C@H]3[C@H]3OC(=O)C(=C)[C@@H]3CC1)=C\CC[C@@]1(C)O[C@@H]21`, the growth is reported as 65.2%. `COc1ccc(C2CC(c3ccc(OC)cc3O)=NN2c2ccc(S(N)(=O)=O)cc2)cc1` (centres undefined) showed a growth of 59.9%. With `CCCn1cc(/C=N\N=C2\C(=O)Nc3ccc(C)cc32)c2ccccc21` the growth was 92%. In the case of `N#Cc1c(-c2ccc(Cl)cc2)cc(-c2cc3ccccc3o2)nc1SCC(=O)c1ccc(Cl)cc1`, the growth is reported as 102%. `CCCCCCCCCCCCCC1=NCC[N+]1(CCO)Cc1ccccc1` (centres undefined) was tested, and the growth was -30.2% (active). `Nc1c(C(=O)Nc2cccc3ccccc23)sc2nc3c(cc12)CCCCC3` was tested, and the growth was 72.7%. `Cc1c(Cl)cccc1NC(=O)c1sc2nc3c(cc2c1N)CCCCCC3` showed a growth of 52.2%. `N#Cc1c(-c2ccc(F)cc2)nc(N=Nc2c(O)[nH]c3ccc(Cl)cc23)nc1N1CCOCC1` showed a growth of 10.5%. `Cc1ccccc1NC(=O)c1sc2nc(C)c(C(C)O)cc2c1N` (centres undefined) showed a growth of 88.6%. `COc1cc(F)c(-c2nc3c(C)cccc3n2Cc2c(F)cccc2F)c(F)c1` showed a growth of 88.7%. For `Oc1ccc(CNNc2ccnc3c(O)cccc23)c2cccnc12`, the growth was 86.7%. For `CC1(C)Cc2c(Br)c(Br)c(Br)c(OCC(O)CN3CCOCC3)c2O1` (centres undefined), the growth was 109%. For `CCCCCOC(=O)c1ccccc1O`, the growth was 97.8%.
